# High-throughput results from PubChem BioAssay.
# Hits are enriched below; roughly 3.5% of the tested compounds scored in any of these assays.
# FBW7 activator: FBW7 E3 ligase activators, primary screen, biochemical, AlphaScreen, human; AlphaScreen FBW7–phospho-cyclin E peptide binding, activator screen; normalized activity (activation), % at 26.1 µM; 650,000 tested, 0.13% active; AID 1259310, 2017; in the data active means normalized activity above about 1.9%;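 further: purified mutant Fbw7 with reduced substrate affinity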
# MITF primary: MITF inhibitors, primary screen, biochemical, AlphaScreen, human. Microphthalmia-associated transcription factor (Homo sapiens), O75030. AlphaScreen MITF homodimerization, bead proximity signal. inhibition, % at 2.6 µM. 650,000 tested, 0.91% active. AID 1259374, 2018; in the data active means inhibition above about 50%;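 further: 0% = vehicle wells with protein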
# TEAD-YAP inh: TEAD-YAP interaction inhibition, primary screen, TEAD-YAP interaction inhibitor project, luminescence, HEK-TIYL cells. 640,000 tested, 1.4% active. AID 1259422, 2018. TEAD-Gal4/YAP UAS-luciferase luminescence. inhibition, % at 9.12 µM; in the data active means inhibition above about 32%;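 further: 0% = median of test compound wells and 100% = reference inhibitor wells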
# GPR151 activ: activators of human GPR151, primary screen, cell-based, PathHunter beta-arrestin, luminescence | G-protein coupled receptor 151 (Homo sapiens), Q8TDV0 | PathHunter beta-arrestin GPR151 cells | activation, % at 11.2 µM | 650,000 tested, 1% active | AID 1508602, 2020; in the data active means activation above about 4.9%;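 further: 0% = median of compound wells and 100% = cells with positive control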
# Target sequence (Q8TDV0 whole entry, looked up): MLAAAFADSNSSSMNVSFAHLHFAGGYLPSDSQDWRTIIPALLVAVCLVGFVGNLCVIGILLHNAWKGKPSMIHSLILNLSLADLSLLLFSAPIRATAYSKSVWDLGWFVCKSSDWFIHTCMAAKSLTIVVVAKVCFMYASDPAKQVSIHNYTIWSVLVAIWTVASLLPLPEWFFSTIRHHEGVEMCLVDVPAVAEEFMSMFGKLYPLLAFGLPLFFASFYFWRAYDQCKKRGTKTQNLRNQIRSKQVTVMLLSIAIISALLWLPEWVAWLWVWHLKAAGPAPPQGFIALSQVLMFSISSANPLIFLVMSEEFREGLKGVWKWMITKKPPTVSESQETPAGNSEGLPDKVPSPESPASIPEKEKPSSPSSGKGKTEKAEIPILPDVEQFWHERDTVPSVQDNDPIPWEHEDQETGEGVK
# An asterisk follows results filed as active; x = no result given.
SMILES,FBW7 activator,MITF primary,TEAD-YAP inh,GPR151 activ
Cc1ccc(OCCCCCNCCO)cc1,0,-28,1,-1
CC(=O)c1ccc2c(c1)[C@@H]1C=CC[C@@H]1[C@H](c1ccc(C(=O)O)cc1)N2,-1,62*,-7,-1
Cc1nnc(-c2cc3ccccc3n2CC(=O)Nc2cccc(F)c2)o1,0,9,3,2
CCOC(=O)CCC(=O)Nc1cccc2c(NC(=O)CCC(=O)OCC)cccc12,0,-27,-10,2
CCSc1nnc2c(n1)OC(c1ccc(C(=O)OC)cc1)N(C(=O)CC)c1ccccc1-2 (configuration not stated),0,-13,13,0
c1ccc2[nH]c(-c3cc(-c4cc(-c5nc6ccccc6[nH]5)c5ccccc5n4)nc4ccccc34)nc2c1,0,11,82*,-10
COc1ccc(Nc2nc(N)c3ccccc3n2)cc1,0,23,73*,-11
CC1Cc2ccccc2N1C(=O)CN(C)S(=O)(=O)c1ccc2c(c1)CCC(=O)N2 (configuration not stated),0,-5,3,1
Fc1ccccc1Cn1nnc2c(NC3C4CC5CC(C4)CC3C5)ncnc21 (configuration not stated),0,7,3,2
CCCc1ccc(/C=C/c2ccccc2)nc1,0,16,34*,-4
CCOC(=O)c1ccc(NC(=O)c2cn(CCC#N)nc2-c2ccc(F)cc2)cc1,0,2,1,0
COc1cc(OC)cc(-c2cc3nc4c(c(NCCCn5ccnc5)n3n2)CCCC4)c1,2.4*,6,3,0
CN1CC=C(/C=C/C2=Cc3ccccc3OC2)CC1,0,-4,75*,-8
COc1cccc(CNS(=O)(=O)c2ccc3c(c2)SCC(=O)N3)c1,0,-11,-11,-1
COc1cccc(CN2CCN(C3CCN(C(C)C)CC3)C(CCO)C2)c1 (configuration not stated),0,-7,-3,1
COc1cc(CN2CCN(Cc3ccccc3F)CC2)cc(OC)c1O,0,1,6,-1
CCCCC(=O)NC(c1ccc(Cl)cc1)c1ccc2cccnc2c1O (configuration not stated),-1,27,85*,0
CC(=O)NC1=NN(C(C)=O)C(C)(c2ccc(NC(C)=O)cc2)S1 (configuration not stated),0,-5,4,0
COc1ccc(-c2cc(C(F)(F)F)n3ncc(C(=O)N4CCN(C(c5ccccc5)c5ccccc5)CC4)c3n2)cc1,0,3,-6,0
COc1ccc(N2CCN(Cc3cc(OC)c(O)c([N+](=O)[O-])c3)CC2)cc1,0,72*,-9,0
CCNc1nc(NCC)n2c(SCC(=O)c3ccc(OC)c(OC)c3)nnc2n1,-1,69*,7,2
O=C(Cc1ccc(F)cc1)Nc1cc(Nc2ccccc2CO)c(C(F)(F)F)cn1,0,3,62*,-2
COc1ccc(C2C(C#N)=C(N)N(c3ccc(C)cc3)C3=C2C(=O)CC(C)(C)C3)cc1OC (configuration not stated),0,0,54*,-1
COCCCNC(=O)/C(C#N)=C/c1cc(C)n(-c2ccccc2)c1C,0,10,40*,1
O=C(c1ccccc1)c1ccc2nc(-c3ccc(NC(=O)c4ccccc4Cl)cc3)[nH]c2c1,0,-1,-29,-1
SMILES,FBW7 activator,MITF primary,TEAD-YAP inh,GPR151 activ
COc1ccc(-n2cc(C(=O)N3CCC4(CC3)OCCO4)c3ccccc3c2=O)cc1,0,-10,-9,0
C/C(=N\NC(=O)c1cc(C)nc2ccccc12)c1ccco1,0,10,45*,0
CCc1ccc(C2=CC(c3cc(OC)ccc3OC)n3ncnc3N2)cc1 (configuration not stated),0,4,51*,0
O=C(Nc1ccc(Oc2ccccc2)cc1)c1ccc(F)c(S(=O)(=O)NC2CCCCCC2)c1,0,17,50*,0
CCOc1ccc2nc(SCC(=O)Nc3cccc(NC(C)=O)c3)c(C)cc2c1,0,-3,0,1
Cc1cc(N2CCOCC2)nc2ccc(NC(=O)c3ccncc3)cc12,0,6,49*,0
COc1cccc(/C=N/NC(=O)c2ccc(NC(=O)c3ccc(F)cc3)cc2)c1O,0,4,97*,0
c1ccc(CC2CCN(Cc3ccccn3)CC2)cc1,0,24,2,3
CCc1ccc2nc3sc(C(N)=O)c(N)c3cc2c1,0,11,92*,-3
COc1cc(C(=O)/C=C/Nc2ccccc2C(N)=O)cc(OC)c1OC,1,6,38*,-1
COc1ccccc1NS(=O)(=O)c1cccc(S(=O)(=O)Nc2ccccc2OC)c1,0,7,9,-1
Cc1cccc2cc(C#N)c(SCC(=O)N3CC(=O)Nc4ccccc43)nc12,0,5,53*,5
Cc1cc(NCCOc2ccccc2)nc(NCc2cccnc2)n1,0,10,-1,1
CCOCCCn1c(SCC(=O)NC(C)CC)nc2ccccc2c1=O (configuration not stated),0,-6,-8,-1
CCN1CCN(Cc2cc(Cl)c3cccnc3c2O)CC1,0,50,47*,1
CCOc1ccc(S(=O)(=O)Nc2ccc(OC)c(OC)c2)cc1,1,23,57*,0
COc1ccc(CNC(=O)N2CCC(c3nnc(C4CC4)s3)CC2)cc1,3.1*,5,4,0
COc1ccc(-n2nc3c(c2NC(=O)c2cc([N+](=O)[O-])ccc2Cl)CSC3)cc1,0,13,61*,2
Cc1oc(-c2ccccc2Cl)nc1CS(=O)CC(=O)NCc1ccc2c(c1)OCO2 (configuration not stated),3.9*,18,10,-1
COc1cc(N)c(-c2nc3ccccc3[nH]2)cc1OC,1,16,46*,-7
CC(C)c1ccc(NC(=O)c2ccc(N(C)C)cc2)cc1,1,6,-46,0
CCOC(=O)c1cnn(-c2ccccc2Cl)c1CNCc1csc(C)n1,0,-4,4,4
Cc1ccc2[nH]c3nc(N/N=C/c4ccc(O)cc4O)nnc3c2c1,-2,22,63*,1
CCC(=O)N/N=C(\C)CC(=O)Nc1ccc2c(c1)OCCO2,0,-7,-12,0
O=C(Nc1nc(-c2cc([N+](=O)[O-])cs2)cs1)c1cc(-c2cccs2)nc2ccccc12,1,14,13,-1
COc1cccc(-c2cc3ccc(OC(C)=O)cc3oc2=O)c1,1,-8,58*,-11
Cc1ccc2c(c1)N(CC(=O)Nc1ccc3c(c1)OCCO3)C(=O)CO2,0,11,14,-1
COc1cccc(-c2cnc3ccc(NCC4CC4)nn23)c1,0,-11,47*,0
Cc1nc2c(nnn2Cc2ccccc2)c(=O)n1C,0,9,6,-1
c1ccc(-c2cnn(-c3ccnc(Nc4ccc(N5CCOCC5)cc4)c3)c2)cc1,0,10,45*,0
